In the library only some 2.4% were active in any assay of this set; here they are far more common.
GLP1R cytotox: qHTS of GLP-1 Receptor Inverse Agonists: Cytotox Screen | Potency, µM (series often up to 38.3 µM), inactives show at the highest dose activity change, negative = inhibition, hits mostly inhibitors | HEK293 cAMP-luciferase reporter cells, luminescence, 24 h | 0.13% of 410,000 active;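 further: loss of luciferase light is scored as toxicity; potency means the concentration at half of the fitted maximal effect; on the % scale 0 is the no-effect control and ±100 the full control effect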
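Here, cytotoxicity is scored as loss of luminescence. The MLSMR collection was tested on cells seeded in medium containing 10% Nu serum, with a 24 hr compound exposure preceded by 12 hours of culture.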
GLP1R inv ag: qHTS of GLP-1 Receptor Inverse Agonists (Inhibition Mode); 1.6% of 410,000 active; HEK293 GLP-1R CRE-luciferase, luminescence, 24 h; GLP-1R form is constitutively active; Potency, µM (doses to about 38.3 µM), without a hit: at the top dose activity change, negative = inhibition, actives largely listed as inhibitors; Glucagon-like peptide 1 receptor (Homo sapiens), P43220; AID 624417, 2012; further: potency means the concentration at half of the fitted maximal effect; on the % scale 0 is the no-effect control and ±100 the full control effect; nearly all actives have a fitted effect of over 55% in size
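qHTS in 1536-well format: reporter HEK293 cells expressing constitutive GLP-1R activity in DMEM + 10% Nu serum, 24 hr with compounds at 37 deg C, luminescence read after 12 min with detection reagent.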
PTHR1 agonist: qHTS for PTHR1 Agonists: Primary Screen. HEK293 GP2 PTHR1 cells, GloSensor cAMP luminescence, 1 h. Potency, µM (titrated, usually from 115 µM), inactives show at the top dose activation, hits mostly activators. 0.075% of 410,000 active; further: potency means the concentration at half of the fitted maximal effect; nearly all actives have a fitted effect of over 55% in size
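HEK-293-derived GP2 cells expressing PTHR1 and a GloSensor cAMP reporter, 3,000/well, plated overnight, given luciferin plus IBMX (each 0.5 mM as added) for 1 h at 37 °C, then compound for 1 h at 37 °C. Luminescence was read after 15 min at room temperature.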
TRHR ag: qHTS for Small Molecule Agonists and Allosteric Enhancers of Human TRH Receptor: Primary Screen for Agonists; TRHR cells, calcium flux fluo-8, FDSS agonist mode; activation, % at 2 µM; Thyrotropin-releasing hormone receptor (Homo sapiens), P34981; 0.18% of 360,000 active; AID 493084, 2011; in the data active means activation above about 30%; further: 0% is about no effect
Target sequence (P34981 whole entry, looked up): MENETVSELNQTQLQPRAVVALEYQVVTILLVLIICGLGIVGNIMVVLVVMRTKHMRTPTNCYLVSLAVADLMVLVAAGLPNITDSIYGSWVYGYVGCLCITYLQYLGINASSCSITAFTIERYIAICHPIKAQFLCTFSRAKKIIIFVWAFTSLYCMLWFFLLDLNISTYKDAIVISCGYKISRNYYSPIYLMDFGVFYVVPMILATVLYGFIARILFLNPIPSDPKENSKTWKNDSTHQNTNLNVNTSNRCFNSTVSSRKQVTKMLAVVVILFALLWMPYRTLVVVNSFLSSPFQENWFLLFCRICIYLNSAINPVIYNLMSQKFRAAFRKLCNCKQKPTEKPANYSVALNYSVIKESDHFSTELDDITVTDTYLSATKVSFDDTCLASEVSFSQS
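TRHR-expressing cells, plated overnight in medium with 10% serum, were loaded with fluo-8 calcium dye at room temperature. After a 10 s baseline, library compound was pin-added and calcium release was recorded kinetically (ex 480/em 530) as agonist response.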
TRHR PAM: qHTS for Small Molecule Agonists and Allosteric Enhancers of Human TRH Receptor: Primary Screen for Enhancers. AID 493056, 2011. enhancement, % at 2 µM. 0.66% of 360,000 active. Thyrotropin-releasing hormone receptor (Homo sapiens), P34981. TRHR cells, fluo-8 calcium fluorescence, EC20 TRH enhancement; in the data active means enhancement above about 30%; further: 0% is about no effect
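Enhancer read-out: after compound pinning and an initial kinetic agonist-mode read, an EC20 of TRH (10 nM final) was injected and fluo-8 calcium signal (Ex 480/Em 530) followed at 1 s/cycle for 100 cycles in TRHR-expressing cells.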
GLP1R ag: qHTS of GLP-1 Receptor Agonists; Glucagon-like peptide 1 receptor (Homo sapiens), P43220; HEK293 GLP-1R CRE-luciferase, luminescence, 4-6 h; cells express a hypersensitive GLP-1R form; Potency, µM (series often up to 45.6 µM), inactives show at the top dose activation, hits mostly activators; 0.007% of 380,000 active; AID 624172, 2012; further: potency means the concentration at half of the fitted maximal effect; % of control where 0% means no effect
Starred values were filed as active, the others as inactive; i = inactive; ? = inconclusive; . = no result given; ! = not active in a repeat; [ ] = dose if it differs, or a comment. Unless noted, the call rests on the fitted dose curve; in most records, active means well fitted curve in the direction sought with a large enough effect; inconclusive means small, poorly fitted or top-dose-only effect, or another doubt; inactive means no such curve, though single readings can be large; an effect the other way counts as inactive or inconclusive.

SMILES | GLP1R cytotox | GLP1R inv ag | PTHR1 agonist | TRHR ag | TRHR PAM | GLP1R ag
O=C(CSc1oc(-c2ccco2)nc1S(=O)(=O)c1ccc(Cl)cc1)c1ccc(Cl)cc1 | 5% | ? | -32% | 0 | 2 | .
COc1ccc(C(=O)NCC(=O)N/N=C/c2cn(C)c3ccccc23)cc1OC | -7% | 4% | -14% | 0 | 1 | 9%
COC(=O)c1cc(C#N)c(Oc2ccccc2OC)nc1C | -6% | 2% | i | 1 | -5 | 1%
CNCCC1Sc2ccccc2Oc2ccccc21 (configuration not stated) | 3% | 10µM* | i | 1 | 12 | 13%
CC1CCC(N(C)C(=O)CN2C(=O)NC(c3ccccc3)(c3ccccc3)C2=O)CC1 (configuration not stated) | -2% | 10µM* | -26% | . | . | -3%
O=C(NC(c1ccccc1)c1ccc2ccccc2n1)C1CCN(CCOc2ccc(Cl)cc2)CC1 (configuration not stated) | -5% | 11µM* | -93% | . | . | -20%
N/C(=N\OC(=O)/C=C/c1ccccc1)c1ccc(Cl)cc1 | 11µM* | 5% | -5% | -3 | -4 | 11%
S=C(NCc1cccs1)Nc1cc(Cl)cc(Cl)c1 | ? | 8.9µM* | -16% | -1 | -10 | 1%
COc1ccc(C(C)=O)cc1COC(=O)CNC(=O)c1ccc(Cl)cc1 | -4% | 11% | i | -2 | -8 | 18%
CC(C)(C)OC(=O)N1CCC(c2c(C(=O)N3CCN(C4CCCCC4)CC3)cnn2-c2cccc(Cl)c2)CC1 | 0% | -3% | i | 7 | 21 | .
CCCCCC(=O)N1C[C@H](O)[C@@H](n2cc(-c3ccc(F)cc3)nn2)C[C@@H]1c1ccc(C)cc1 | -17% | 10µM* | -29% | . | . | 13%
CCCCC[C@@H](C)N1C[C@H](COCc2ccccc2)Oc2cc(N3CCC[C@@H]3CO)ccc2S1(=O)=O | -14% | 11µM* | -40% | . | . | 0%
CC(C)(C)c1ccc(C(=O)Nc2nnc(SCC(=O)NCC3CCCO3)s2)cc1 (configuration not stated) | -14% | ? | -30% | 0 | 5 | -1%
COC(=O)N[C@@H]1C[C@H]2[C@@H]3CC[C@H]4C[C@@H](OC)CC[C@]4(C)[C@H]3CC[C@@]12C | 1% | ? | -23% | 0 | -3 | 13%
CCOC(=O)C1(CCCc2ccccc2)CCN(Cc2nccn2CC)CC1 | 13µM* | 10µM* | -23% | 0 | 4 | 21%
O=C1[C@@H]2Cc3c([nH]c4ccccc34)C(c3cccc(Br)c3)N2C(=O)CN1C1CCN(Cc2ccccc2)CC1 (some centres not stated) | ? | 3.2µM* | i | 1 | 16 | 4%
CC(C)(Oc1ccc(Cl)cc1)C(=O)NC1CCN(Cc2ccccc2)CC1 | -7% | 8.9µM* | i | 0 | -2 | 6%
O=C(NCC(c1ccco1)N1CCN(c2ccc(F)cc2)CC1)OCc1ccccc1 (configuration not stated) | 14% | 3.5µM* | -77% | 0 | 4 | -1%
O=c1c2ccccc2nc2n1CC/C2=C\c1ccccc1[N+](=O)[O-] | . | . | . | 0 | -2 | .
Fc1ccc(COc2ccc(Br)cc2CNCc2ccncc2)cc1 | 2% | ? | -10%[57.5 µM] | 0 | 11 | 5%
CCOc1ccc(N2C(=O)Nc3ccccc3C2(O)C(=O)NCc2ccc(C)cc2)cc1 (configuration not stated) | 17% | 56% | -23% | 0 | -4 | 3%
Cc1ccccc1OCCCCCCN1CCNCC1 | 2% | 2.2µM* | -12% | . | . | 7%
CC1CCN(S(=O)(=O)c2ccc3c(c2)oc(=O)n3C)CC1 | 0% | 1% | -14% | -1 | 11 | 6%
CC(C)COc1ccc(C(=O)N(Cc2cccc(F)c2)C2CCS(=O)(=O)C2)cc1 (configuration not stated) | -3% | -10% | i | 0 | 5 | .
C=CCNCC(=O)N1N=C(c2ccc3ccccc3c2)CC1c1ccc(OC)cc1 (configuration not stated) | ? | 13µM* | -25% | 0 | 9 | 21%
SMILES | GLP1R cytotox | GLP1R inv ag | PTHR1 agonist | TRHR ag | TRHR PAM | GLP1R ag
CC(=O)c1sc2c(c1OC(=O)c1ccc(Cl)cc1)c(=O)n(-c1ccccc1)c(=S)n2-c1ccccc1 | -18% | -3% | i | . | . | 0%
Cc1onc(-c2ccccc2)c1C(=O)N1CCN(C(=O)c2ccco2)CC1 | 4% | 3% | 16%[57.5 µM] | 0 | 30* | 1%
CCCc1cc(C(=O)OC)c(NC(=O)CCCC(=O)O)s1 | -2% | 55% | -19% | 0 | 36* | 2%
O=c1cnc2ccccc2n1Cc1ccc(Br)cc1 | ? | ? | -25% | 0 | -4 | 25%
COC(=O)C1=C(C)N(c2ccc(F)c(Cl)c2)C(=O)C1 | 7% | 0% | -3% | 0 | -12 | -5%
c1ccc2c(c1)CC/C2=N/Nc1nc2ccccc2[nH]1 | 3.5µM* | ? | i | -2 | 0 | 0%
CCOC(=O)C(Cc1ccccc1)NC(=O)CCc1c(C)nc2ncnn2c1C (configuration not stated) | -9% | 0% | -37%[57.5 µM] | 0 | -1 | 0%
Cc1ccc(C(=O)OC2OC(=O)C(Cl)=C2N2CCOCC2)cc1 (configuration not stated) | -6% | -5% | -55% | 1 | 30* | -1%
Cc1ccc(Cn2c(CO)cnc2SCC(=O)Nc2ccc(C)c(Cl)c2)cc1 | -6% | 13µM* | -46% | -2 | -3 | .
Cc1cccc2c1-c1sc(C(=O)NCCCN3CCCC(C)C3)cc1CO2 (configuration not stated) | -3% | ? | -9% | 1 | 0 | 5%

Source: PubChem BioAssay (National Center for Advancing Translational Sciences (NCATS))
